Results reported in PubChem BioAssay AID504408 (Broad Institute, 2011).
Screen size: about 300,000 compounds; about 5,200 (1.7%) were called active.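 How the source made its calls: active means mean replicate activation of at least 50% with a set share of replicates each reaching 50%; inconclusive means only one of those two conditions met; inactive means mean below 50% and too few replicates reaching it.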 This excerpt belongs to a sample that is enriched for actives.

Experiment: HSF-1 activators, primary screen, NIH3T3-HGL cells, MG132 stress, luminescence, single point (AID 504408);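 further: 0% = median of the neutral control wells and 100% = twice that signal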
Details: NIH3T3-HGL HSF-1 luciferase reporter, MG132, 8 h; at 9 µM; stronger effect = higher value; 100% = twice DMSO control signal

activation, active:
COc1cc(NC(=O)c2cc([N+](=O)[O-])ccc2Br)ccc1NC(=O)c1ccco1 111%, O=C(Nc1ccc(Br)cn1)c1ccc([N+](=O)[O-])cc1Cl 69.9%, CC1=C(/C=C/C(C)=C/C=C/C(C)=C/C=C/C=C(C)/C=C/C=C(C)/C=C/C2=C(C)CCCC2(C)C)C(C)(C)CCC1 54.5%, Cc1ccc(NC(=S)Nc2ncccc2C)c(C)c1 56.7%, Cc1ccc(N(Cc2ccc(C(=O)Nc3ccccc3C(=O)NCc3ccco3)cc2)S(C)(=O)=O)cc1C 87.4%, Cc1ccc(O)c(NC(=O)COc2cc(C)ccc2C)c1 76.7%

activation, inactive:
Cc1c(NC(=O)C(C)OC(=O)c2c3c(nc4ccccc24)CCC(C)C3)c(=O)n(-c2ccccc2)n1C (stereo unspecified) -5.9%, O=c1c2ccccc2nc2n1C(CSc1ccc(Cl)cc1)CN2 (stereo unspecified) -13%, CCS(=O)(=O)c1ccc(-c2cccc(NC(=O)c3ccc(Br)o3)c2)nn1 -23.4%, O=C(CSC1=NS(=O)(=O)c2cc(F)ccc2N1)Nc1ccccc1F 30%, CCn1c2ccccc2c2cc(NC(=O)COC(=O)c3ccccc3Br)ccc21 15.8%, Nc1nonc1-n1nnc(C(=O)N/N=C/c2ccccc2O)c1CN1CCCC1 12.4%, CCn1c2ccc(F)cc2c2nnc(SCCN3CCOCC3)nc21 -5.84%, O=C(Nc1cccc2ncccc12)C(Cl)(Cl)Cl -66%, O=C(c1cc(-c2ccco2)nc2ccccc12)N(Cc1nnc(-c2ccc(Cl)cc2)o1)C1CC1 16.1%, CCc1ccccc1N1C(=O)C2C3CC(=O)C(c4ccccc43)C2C1=O (stereo unspecified) -0.868%, O=C(c1ccncc1)N1CCN(S(=O)(=O)c2cccc([N+](=O)[O-])c2)CC1 4.99%, COc1ccccc1-c1cc(C(=O)NCCCn2ccnc2)no1 -0.494%, O=[N+]([O-])c1cccc(C=NN=Cc2ccccc2O)c1 -25.2%, CC(=O)Nc1cccc(C(=O)OCC(=O)Nc2nnc(-c3ccccc3)o2)c1 -13.5%, O=C(/C=C/c1ccc(Cl)cc1)Nc1ccc(Br)cn1 6.81%, CCCCn1c(N)c(N(CCOC)C(=O)COc2c(C)cccc2C)c(=O)[nH]c1=O -3.47%, O=C(COC(=O)Cn1[nH]c(=O)c2ccccc2c1=O)Nc1c(Cl)cccc1C(F)(F)F -2.68%, CCOC(=O)c1cc(C(C)C)sc1NC(=O)COC(=O)c1nccnc1N -14.3%, c1ccc(-c2c[nH]c(-c3ccccc3)c2)cc1 -83.8%, CCN(CC(=O)Nc1ccc(NC(C)=O)cc1)C(=O)C1CC(=O)N(Cc2ccc(C)cc2)C1 (stereo unspecified) 3.94%
